Assay results taken from PubChem BioAssay (EPA / NIEHS).
Results filed as inconclusive are left out. Active and inactive are the calls of the source. How the source made its calls: active means hit-call score of the fitted dose curve at least 0.9, where 1 is the maximum; inconclusive means response in the unintended direction; inactive means score below 0.9.

Legend:
[1] = TOX21_p53_BLA_p4_viability: Viability Assessment in the Tox21 HCT-116 p53 Agonism Beta-lactamase Assay, Phase 4 (AID 2283597);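 further: hits lower the luminescence signal meaning cytotoxicity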
Method in brief: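 HCT116 p53-bla cells (4000/well) rested 5 h at 37C, then received compounds in DMSO (217-fold dilution) for 16 h at 37C, 5% CO2. CellTiter-Glo was added after the CCF4-AM read, and luminescence was read after 30 min at room temperature.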

[2] = target: Cellular tumor antigen p53 (Homo sapiens) (UniProt P04637); test: TOX21_p53_BLA_p5_ratio: Tox21 HCT-116 p53 Agonism Beta-lactamase Assay, Ratio, Phase 5 (AID 2283599)
Method in brief: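 Beta-lactamase reporter ratio (blue 460 nm over green 530 nm, 405 nm excitation) after 2 h CCF4-AM loading, in HCT-116 cells exposed 16 h at 37 C to compounds pinned at 217-fold dilution. Increases relative to DMSO baseline scored.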

[3] = target: Cellular tumor antigen p53 (Homo sapiens) (UniProt P04637); test: TOX21_p53_BLA_p4_ratio: Tox21 HCT-116 p53 Agonism Beta-lactamase Assay, Ratio, Phase 4 (AID 2283601)
Method in brief: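 Signal is the blue/green (460nm/530nm) ratio of cleaved versus uncleaved CCF4-AM substrate, read after 2 h substrate loading. Cells were HCT116 carrying the p53-responsive beta-lactamase reporter, dosed 16 h at 37C, 5% CO2; CellTiter-Glo measured in parallel.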

[4] = TOX21_p53_BLA_p5_viability: Viability Assessment in the Tox21 HCT-116 p53 Agonism Beta-lactamase Assay, Phase 5 (AID 2283600)
Method in brief: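 Cells were plated at 4000/well, rested 5 h at 37C, then given compounds in DMSO (217-fold dilution) for 16 h at 37C, 5% CO2. Following the CCF4-AM beta-lactamase read, CellTiter-Glo was added and luminescence was read after 30 min at room temperature.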

Chain of Cellular tumor antigen p53 (Homo sapiens) (P04637 whole entry, looked up): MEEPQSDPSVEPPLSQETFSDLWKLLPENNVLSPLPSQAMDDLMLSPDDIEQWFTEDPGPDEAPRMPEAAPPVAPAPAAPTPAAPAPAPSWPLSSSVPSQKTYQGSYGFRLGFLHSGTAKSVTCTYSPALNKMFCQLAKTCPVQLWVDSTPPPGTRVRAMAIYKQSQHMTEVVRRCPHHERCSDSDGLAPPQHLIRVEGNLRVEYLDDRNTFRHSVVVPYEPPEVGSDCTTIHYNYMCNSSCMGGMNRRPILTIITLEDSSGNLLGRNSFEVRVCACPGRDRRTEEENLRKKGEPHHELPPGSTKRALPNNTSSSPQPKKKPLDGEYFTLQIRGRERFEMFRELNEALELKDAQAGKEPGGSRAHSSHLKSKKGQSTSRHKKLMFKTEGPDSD

## COC(=O)N[C@H](C(=O)N[C@@H](Cc1ccccc1)[C@@H](O)CN(Cc1ccc(-c2ccccn2)cc1)NC(=O)[C@@H](NC(=O)OC)C(C)(C)C)C(C)(C)C
[1]
  outcome: inactive
[2]
  outcome: inactive
[3]
  outcome: inactive

## COc1ccc(CCNCC(O)COc2cccc(C)c2)cc1OC (stereo unspecified)
[1]
  outcome: inactive

## Cc1cccc(C)c1NC(=O)CN1CCCC1
[1]
  outcome: inactive
[2]
  outcome: inactive
[3]
  outcome: inactive

## CS(=O)(=O)NC(=O)CCC/C=C\C[C@H]1C(=O)C[C@@H](O)[C@@H]1/C=C/[C@H](O)COc1ccccc1
[1]
  outcome: inactive
[2]
  outcome: inactive

## CCCCCCCC/C=C\CCCCCCCC(=O)OCCOC(=O)CCCCCCC/C=C\CCCCCCCC
[1]
  outcome: inactive
[2]
  outcome: inactive
[3]
  outcome: inactive

## CNC1(C)C2CCC(C2)C1(C)C (stereo unspecified)
[1]
  outcome: inactive
[2]
  outcome: inactive
[4]
  outcome: inactive
[3]
  outcome: inactive

## O=C(O)C=Cc1ccc(C=CC(=O)O)cc1
[1]
  outcome: inactive

## C[C@H]1c2cccc(O)c2C(O)=C2C(=O)[C@]3(O)C(O)=C(C(N)=O)C(=O)[C@@H](N(C)C)[C@@H]3[C@@H](O)[C@@H]21
[1]
  outcome: inactive
[3]
  outcome: inactive

## NC(=O)[C@@H]1C[C@]2(NC(=O)NC2=O)c2cc(F)ccc2O1
[1]
  outcome: inactive
[4]
  outcome: inactive
[3]
  outcome: inactive

## O=C(O)c1cc(O)c2c(c1)[O][Bi][O]2
[1]
  outcome: inactive

## CCCCNc1c(C(=O)OCC)c(C)nc2c1cnn2CC
[1]
  outcome: inactive
[4]
  outcome: inactive
[3]
  outcome: inactive

## CCCCC(=O)O[C@]1(C(=O)CO)CC[C@H]2[C@@H]3CCC4=CC(=O)CC[C@]4(C)[C@H]3[C@@H](O)C[C@@]21C
[1]
  outcome: inactive
[4]
  outcome: inactive
[3]
  outcome: inactive

## CCNC(=O)[C@@H]1CCCN1C(=O)[C@H](CCCN=C(N)N)NC(=O)[C@H](CC(C)C)NC(=O)[C@@H](CC(C)C)NC(=O)[C@H](Cc1ccc(O)cc1)NC(=O)[C@H](CO)NC(=O)[C@H](Cc1c[nH]c2ccccc12)NC(=O)[C@H](Cc1cnc[nH]1)NC(=O)[C@@H]1CCC(=O)N1
[1]
  outcome: inactive
[2]
  outcome: inactive

## CCCCCCCCCCCCCCBr
[1]
  outcome: inactive
[4]
  outcome: inactive
[3]
  outcome: inactive

## C=CCCCC
[1]
  outcome: inactive
[4]
  outcome: inactive
[3]
  outcome: inactive

## Fc1ccccc1-c1ccccc1
[1]
  outcome: inactive
[2]
  outcome: inactive
[4]
  outcome: inactive

## Nc1ccc([N+](=O)[O-])c(N)c1
[1]
  outcome: inactive
[3]
  outcome: inactive

## O=C(NNCS(=O)(=O)O)c1ccncc1
[1]
  outcome: inactive
[3]
  outcome: inactive

## COc1ccc(-c2cc(=S)ss2)cc1
[1]
  outcome: inactive
[3]
  outcome: inactive

## NC(CO)C(=O)NNCc1ccc(O)c(O)c1O (stereo unspecified)
[4]
  outcome: inactive
[3]
  outcome: inactive

## CCCCCC[C@@H](O)C/C=C\CCCCCCCC(=O)OC
[2]
  outcome: inactive
[4]
  outcome: inactive

## Nc1nc(CC(=O)O)cs1
[1]
  outcome: inactive
[3]
  outcome: inactive

## FC(F)(F)c1ccccc1Cl
[1]
  outcome: inactive
[3]
  outcome: inactive

## O=S(=O)(O)CO
[2]
  outcome: inactive
[3]
  outcome: inactive
